Source: PubChem (National Center for Advancing Translational Sciences (NCATS))
The list is not random: actives were taken first. Their share in the collection is about 2.6%.
PMP22 txn: Cell-based coincidence reporter assay to measure PMP22 gene transcription in S16 Pmp22-F2sN cells - Primary screen. Potency, µM (highest dose often 57.5 µM), without a hit: top-dose activity change, negative = inhibition, hits mostly inhibitors. S16 Pmp22-F2sN Schwann cells, FLuc/NLuc coincidence luminescence, 24 h. 43,000 compounds, 2% hits; active = clear falling dose curves in both reporters; inconclusive = both reporters move, but less clearly or upward; inactive = either reporter flat; the % is the NLuc reporter signal
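Reporter cells (S16 Pmp22-F2sN, 500–1,000 per well) exposed to compounds for 24 h, 37C, 5% CO2; lysis with FLuc read after 10 min, then Stop&Glo and NLuc read after 10 min.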
pS6 MEF inh: Acumen qHTS Assay for Inhibitors of the mTORC1 Signaling Pathway in MEF (Tsc2-/-, p53-/-) Cells: Sytravon | Tsc2-/- p53-/- MEF, phospho-rpS6 immunofluorescence/PI, 24 h | Potency, µM (doses to about 38.3 µM), for the others: top-dose activity change, negative = inhibition, usual class: inhibitors | 44,000 compounds, 0.78% hits;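 note: plate controls were DMSO for no effect and rapamycin for full effect; nearly all actives have a fitted effect of over 50% in size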
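Compounds act on Tsc2-/-, p53-/- fibroblasts carrying an empty vector for 24 h before fixation and dual staining for phospho-S6 and DNA (propidium iodide). Values are percentages of cells above a rapamycin-defined pS6/PI threshold.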
SKOV3 invasion: Primary qHTS assay for Inhibitors of ovarian cancer metastasis using an organotypic tumor microenvironment (TME) model. SKOV3ip1-GFP adhesion/invasion on 3D omental model, fluorescence. Potency, µM (highest dose often 45.8 µM), without a hit: top-dose activity change, negative = inhibition, most hits filed as inhibitors. AID 1963576, 2024. 46,000 compounds, 0.1% hits;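 note: plate controls were DMSO wells for no effect and tomatine positive control wells for full effect; nearly all actives have a fitted effect of over 65% in size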
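Primary human omental fibroblast/mesothelial 3D culture pre-formed 48 h. SKOV3ip1-GFP cells added with compounds (0.36-46 umol/L), incubated 2 h RT/16 h 37 C, fixed; GFP cells quantified at 488/509 nm.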
S16 viability: Cell viability qHTS assay in S16 Pmp22-F2sN cells | Potency, µM (series often up to 57.5 µM), for the others: at the top dose activity change, negative = cytotoxicity, most hits filed as cytotoxic | 43,000 compounds, 0.48% hits | AID 1508642, 2021 | S16 Pmp22-F2sN Schwann cells viability, CellTiter-Glo, 24 h; note: nearly all actives have a fitted effect of over 65% in size
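S16 Pmp22-F2sN Schwann cells (500-1,000/well) in phenol-red-free DMEM with 10% FBS received 23 nL compound by pin tool for 24 h at 37 °C. Viability was then read as CellTiter-Glo luminescence after 15 min at room temperature.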
Numbers without * were called inactive; i = inactive; ? = inconclusive; . = no result shown; [ ] = another dose, or the depositor's remark. Unless noted, calls come from the whole dose curve; as a rule, active = well fitted curve in the direction sought with a large enough effect; inconclusive = small, poorly fitted or top-dose-only effect, or another doubt; inactive = no such curve, though single readings can be large; an effect the other way counts as inactive or inconclusive. Unless noted, % is set by controls: 0 for no effect and ±100 for the full control effect; potency is the fitted concentration of half-maximal effect.

SMILES | PMP22 txn | pS6 MEF inh | SKOV3 invasion | S16 viability
CCCCOCc1cc(CN2CCN(c3cccc(Cl)c3)CC2)c(O)c2ncccc12 | 2.7µM* | ? | -23% | ?
CN(C)c1ccc(Nc2nc(N)n(C(=O)c3c(F)cccc3F)n2)cc1 | . | . | 18% | .
CCCCOC(=O)c1ccc(NC(=O)c2sc3nc(C)cc(C)c3c2N)cc1 | 2% | 10µM* | ? | 10%
Cn1nc(C(=O)NCc2cccc(Cl)c2)c2c1-c1ccccc1S(=O)(=O)C2 | -20% | 3% | 10% | 7%
O=C(Nc1cccc(C(F)(F)F)c1)Nc1ccc2snnc2c1 | 9.5µM* | -21% | i | ?
COc1ccccc1NC(=O)CSc1ncc2c(n1)-c1cc(Cl)ccc1N(C)S2(=O)=O | -24% | 8% | 9% | -27%
CCC1=Nc2cc(C(=O)NC3CCCC3)ccc2Sc2ccc(Cl)cc21 | 8.4µM* | ? | 2% | ?
CCS(=O)(=O)c1ncc(Cl)c(C(=O)Nc2ccccc2)n1 | 2.2µM* | 1.8µM* | ? | 6.3µM*
Oc1c(C(Nc2ccccn2)c2ccccc2F)ccc2cccnc12 (stereo not drawn) | ? | ? | 1% | 2µM*
Cc1ccc(C)c(CN2C(=O)C(=O)c3ccccc32)c1 | ? | 2.9µM* | 1% | ?
Cc1cc(OCC(=O)Nc2cc(-c3nc4ccccc4[nH]3)ccc2C)ccc1Cl | -53% | 15µM* | i | -11%
O=C(CC1(O)C(=O)N(CCc2ccccc2)c2ccc(Br)cc21)c1ccc(F)cc1 (stereo not drawn) | ? | ? | -7% | ?
CC1=Nc2cc(C(=O)NC3CCCC3)ccc2Sc2ccc(Cl)cc21 | 5.3µM* | -20% | -10% | ?
CCCCc1nc2cc(C=CC(=O)NO)ccc2n1CCN(CC)CC | . | . | -10% | .
COc1ccc(OC)c(C2c3c(-c4ccc(Br)cc4)n[nH]c3C(=O)N2c2ccc(Cl)cc2)c1 (stereo not drawn) | ? | -12% | ? | ?
CCN1CCN(CC(=O)Nc2ccc(-c3cccc4c(=O)cc(N5CCOCC5)oc34)c3sc4ccccc4c23)CC1 | . | . | 15% | .
COc1ccc(-n2nc3c(N4CCCC(C(=O)NCc5ccc(C)cc5)C4)nnc(C)c3c2C)cc1 (stereo not drawn) | ? | -19% | 13µM* | ?
Nc1ncnc2c1c(-c1cccc(OCc3ccccc3)c1)cn2C1CC(CN2CCC2)C1 (stereo not drawn) | . | . | 3% | .
COc1ccccc1[C@H](c1cccc2ccccc12)[C@@](C)(C#N)C(=O)N1CCC(c2cccc(C(F)(F)F)c2)CC1 | . | . | -1% | .
CCS(=O)(=O)c1ncc(Cl)c(C(=O)NCc2ccc(OC)cc2)n1 | 6.5µM* | 3.7µM* | ? | 2.8µM*
COc1ccc(C)cc1NC(=O)Nc1cccc(-c2noc(C)n2)c1 | ? | ? | 12% | 11%
COc1ccc2[nH]cc(CCN=C(NC(=O)c3ccccc3OC)Nc3nc(C)cc(C)n3)c2c1 | 14µM* | -11% | -3% | ?
COc1cccc(Nc2sc(C(=O)c3ccc(Cl)cc3)c(N)c2C(=O)NCc2ccc(C)cc2)c1 | 8.9µM* | ? | -3% | ?
Cc1nn(C(C)C(=O)NC2CCCCC2)c(=O)c2c1sc1ccccc12 (stereo not drawn) | 40% | 1µM* | 7% | 7%
COc1ccccc1Nc1c2c(nc3ccc(NC(=O)c4ccc(N(C)C)cc4)cc13)CCCC2 | ? | 5.2µM* | ? | ?
SMILES | PMP22 txn | pS6 MEF inh | SKOV3 invasion | S16 viability
COc1cc(Cl)c(C)cc1NC(=O)c1cnc(N2CCCCC2)c2ccccc12 | -34% | -2% | 4% | -26%
CCCN1CCN(c2ncnc3sc(C(=O)Nc4c(C)cc(C)cc4C)c(C)c23)CC1 | ? | 11% | 81% | 25µM*
CC(=O)Nc1ccc(NC(=O)c2nc(S(=O)(=O)Cc3ccc(F)cc3)ncc2Cl)cc1 | 1.9µM* | 5.2µM* | 3.2µM* | 3.5µM*
CC(C)(C)c1nc2c3cc[nH]c(=O)c3c3cc(F)ccc3c2[nH]1 | . | . | 5% | .
CSc1nc2c(sc3ccccc32)c(=O)n1Cc1ccc(C)cc1 | ? | -1% | ? | -12%
CCCCCCCCCCCCCC(=O)N[C@H](CO)[C@H](O)c1ccc([N+](=O)[O-])cc1 | . | . | -2% | .
Cc1cnc(CNC(=O)c2c(=O)c3ccc(N4CCCN(C)CC4)nc3n3c2sc2ccccc23)cn1 | . | . | 2%[23.2 µM] | .
CCc1ccc(C(=O)CC2(O)C(=O)N(Cc3ccc(C)cc3)c3ccccc32)cc1 (stereo not drawn) | ? | 12µM* | i | -21%
Nc1ncn([C@@H]2O[C@H](CO)[C@@H](O)[C@@H]2O)c(=O)n1 | . | . | -2% | .
COc1ccc2c(c1)-c1nc(NC(=O)c3ccc(Cl)cc3)sc1CC2 | ? | -24% | -31% | 7%
CCOc1ccc(NC(=O)CSc2nc(-c3cccs3)cc(C(F)(F)F)c2C#N)cc1 | -12% | 2% | 4% | 6%
Fc1ccc(NCc2ccccc2-c2nnc(-c3ccccc3Cl)o2)cc1 | -7% | -9% | 0% | 0%
COc1cccc(Nc2c(C(N)=O)cnc3c(C)cc(S(=O)(=O)c4cccc(C(=O)N(C)C)c4)cc23)c1 | . | . | -9%[23.2 µM] | .
Cn1nnnc1SCCCNCc1ccccc1OCc1ccc(Cl)cc1 | ? | 13µM* | i | -23%
CCCc1nnc(NC(=O)c2nc(S(=O)(=O)Cc3ccc(C)cc3)ncc2Cl)s1 | ? | -18% | ? | ?
COc1ccc(S(=O)(=O)NCC(c2ccco2)S(=O)(=O)c2cccs2)cc1C (stereo not drawn) | ? | -1% | -2% | 22µM*
CCCCN(CCCNC(=O)c1cc(Nc2cccc(SC)c2)nc2ccccc12)Cc1ccccc1 | ? | 16µM* | ? | ?
CN1CCC(CNc2ccc3ncc(-c4cccc(OC(F)(F)F)c4)n3n2)CC1 | . | . | -9% | .
CCC(C(=O)NCCc1ccc(SC)cc1)n1nc(C)c2sc3ccccc3c2c1=O (stereo not drawn) | -14% | 2% | -3% | 5%
CCOc1ccc(S(=O)(=O)Nc2ccc3oc(C)c(C(=O)OC(C)C)c3c2)cc1 | ? | -23% | -3% | -3%
CCCCN(CC)CCNC(=O)C1CCN(c2nnc(C)c3c(C)n(-c4ccc(C)cc4)nc23)CC1 | ? | 15µM* | ? | ?
Cc1cccc(NC(=O)c2nc(S(C)(=O)=O)ncc2Cl)c1 | 2.4µM* | 3.3µM* | ? | 5µM*
